From PubChem BioAssay AID1851 (National Center for Advancing Translational Sciences (NCATS), 2009)
The campaign covered roughly 16,000 compounds. About 2,600 (16%) were called active. Another 20% or so got no clear call; they are omitted. The call rests on the fitted dose curve; in most records, active means well fitted curve in the direction sought with a large enough effect; inconclusive means small, poorly fitted or top-dose-only effect, or effect the other way; inactive means no such curve, though single readings can be large or run the other way. Not all results are given here.

target: Cytochrome P450 2D6 (Homo sapiens) (UniProt P10635); assay: Cytochrome panel assay with activity outcomes; details: recombinant CYP, pro-luciferin dealkylation, luminescence, p450-cyp2d6; series mostly up to 57.1 µM; activity, negative = inhibition: at the top concentration
Sequence (P10635 whole entry, looked up): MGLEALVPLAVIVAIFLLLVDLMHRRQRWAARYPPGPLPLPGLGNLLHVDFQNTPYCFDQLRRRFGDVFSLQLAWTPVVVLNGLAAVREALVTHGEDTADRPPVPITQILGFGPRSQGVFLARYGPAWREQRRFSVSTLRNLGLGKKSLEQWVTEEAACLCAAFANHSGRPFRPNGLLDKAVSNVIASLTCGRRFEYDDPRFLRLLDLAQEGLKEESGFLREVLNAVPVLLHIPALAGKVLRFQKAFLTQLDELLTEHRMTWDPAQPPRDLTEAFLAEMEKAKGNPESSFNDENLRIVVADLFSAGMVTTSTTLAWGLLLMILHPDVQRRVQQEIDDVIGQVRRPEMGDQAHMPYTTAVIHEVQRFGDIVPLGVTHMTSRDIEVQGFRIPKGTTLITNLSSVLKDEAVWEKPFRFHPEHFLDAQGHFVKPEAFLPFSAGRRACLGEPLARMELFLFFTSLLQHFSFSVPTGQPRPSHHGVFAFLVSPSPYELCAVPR
On the % scale 0 is the no-effect control and ±100 the full control effect.

SMILES | activity, negative = inhibition | AC50
COc1ccccc1NC(=O)c1nn(-c2cccc(C(F)(F)F)c2)ccc1=O | -12.9% (inactive) | –
Cc1nc2cnc(Oc3ccccc3)nc2n(CCc2ccccc2)c1=O | 8.49% (inactive) | –
CN(C)c1ncc2nc(-c3cc(F)cc(F)c3)c(=O)n(Cc3ccc(F)cc3)c2n1 | 10% (inactive) | –
CC1CC2(CCCCC2)N2C(=O)C(=O)c3cccc1c32 (configuration not stated) | – | 7.94 µM (active)
O=C(CC(=O)NN=C1CCCC1)NCCc1ccccc1 | 12.2% (inactive) | –
COc1ccc(CC(=O)NC(=S)Nc2ccc(S(=O)(=O)NC(C)(C)C)cc2)cc1 | 17.1% (inactive) | –
CCN(CC)c1ccc(SS(=O)(=O)O)cc1 | -13% (inactive) | –
O=C(Nc1cc(Sc2ccccn2)cc([N+](=O)[O-])c1)c1ccc(Cl)cc1 | – | 8.91 µM (active)
Nc1ccc(S(=O)(=O)Nc2ncccn2)cc1 | -3.37% [at 25.6 µM] (inactive) | –
Cc1ccccc1OCC(=O)Nc1sc(C(=O)Nc2cccc(C)c2C)c(C)c1C#N | 24.8% (inactive) | –
CCN(CC)C(=O)COc1ccc(S(=O)(=O)N2CCOCC2)cc1 | 22.3% (inactive) | –
CC1=N[C@@](C)(COC(=O)[C@]2(C)N[C@](C)(CO)CO2)COC1=O | 10% [at 11.4 µM] (inactive) | –
COc1cccc(-c2noc(Cn3nc(C)c([N+](=O)[O-])c3C)n2)c1 | -13.8% (inactive) | –
O=C(c1ccncc1)N1CCC2(CC1)CCN(c1cccc(-c3ccccc3)c1)CC2 | – | 7.94 µM (active)
O=c1onc2cnc3ccccc3n12 | 5.31% (inactive) | –
C=CCNC(=S)Nc1ccc2nc(C)c(C)nc2c1 | -21.9% (inactive) | –
CC12CC[C@@H]3c4ccc(OP(=O)(O)O)cc4CCC3C1CCC2=O (some centres not stated) | 0.651% [at 11.4 µM] (inactive) | –
CC(C)c1ccc(N2C(=O)CC(Sc3nc4ccccc4o3)C2=O)cc1 (configuration not stated) | -3.25% (inactive) | –
Cc1ccc(-n2c(O)c(/C=N/n3cnnc3)c3ccccc3c2=O)cc1 | -15.6% (inactive) | –
COc1ccc(C(OCCN2CCC[C@@H](C(=O)O)C2)(c2ccc(OC)cc2)c2ccc(OC)cc2)cc1 | 5.69% (inactive) | –
Cc1ccc(-c2nc3c(=O)n(C)c4ccccc4c3o2)cc1 | -0.939% (inactive) | –
COc1ccc2c(c1)Cc1cc(N=[N+]([O-])c3ccc4c(c3)Cc3cc(OC)ccc3-4)ccc1-2 | -7.57% [at 11.4 µM] (inactive) | –

SMILES | activity, negative = inhibition | AC50
O=C(O)CCSCc1ccccc1 | -5.23% [at 11.4 µM] (inactive) | –
NS(=O)(=O)c1cc(Cl)c(Cl)c(S(N)(=O)=O)c1 | -1.87% [at 25.6 µM] (inactive) | –
O=C(O)c1ccc(NCc2nc3cc4ccccc4cc3[nH]2)cc1 | 3.49% [at 11.4 µM] (inactive) | –
O=C(CCN1CCN(c2ccccc2F)CC1)Nc1ccccc1F | – | 11.2 µM (active)
Cc1c(Nc2ncccc2C(=O)O)cccc1C(F)(F)F | 6.69% [at 25.6 µM] (inactive) | –
C=CCn1c(P(=O)(O)c2ccccc2)nc2ccccc21 | -7.57% (inactive) | –
CCOCCCN1C(=O)CN(C2CCCCCC2)C(=O)C1c1ccc(OC)cc1 (configuration not stated) | -20.1% (inactive) | –
CC(CCc1ccccc1)NS(=O)(=O)c1ccccc1 (configuration not stated) | -24% (inactive) | –
COc1ccccc1CNc1cc(-c2ccccc2OC)ncn1 | – | 20 µM (active)
CC(=O)Nc1ccc(S(=O)(=O)NC2(C(F)(F)F)NC(=O)N(c3ccc(Cl)cc3)C2=O)cc1 (configuration not stated) | 5.87% (inactive) | –
COc1ccccc1N1CCN(CCCCNS(=O)(=O)c2cccc3c(N(C)C)cccc23)CC1 | – | 15.8 µM (active)
CN(C)Cc1cc(C(C)(C)C)ccc1-c1ccc(C(C)(C)C)cc1CN(C)C | 4.2% [at 11.4 µM] (inactive) | –
Cc1cc(=O)c2ccccc2[nH]1 | 15.9% (inactive) | –
Clc1ccc(Cc2nc(-c3cccnc3)no2)cc1 | – | 1.78 µM (active)
CCCCCCCOC1(c2ccccc2)OC(=O)c2ccccc21 (configuration not stated) | -11.7% (inactive) | –
COCCNc1nc(-c2ccccc2C(F)(F)F)nc2ccccc12 | -2.92% (inactive) | –
COc1cccc(-c2cncnc2NCCc2cnc[nH]2)c1 | – | 7.94 µM (active)
Cc1ccc(COc2coc(CO)cc2=O)cc1 | 13.9% (inactive) | –
C[C@]1(OC(=O)/C=C\c2ccccc2)C[C@@H](O)[C@@]2(O)C=CO[C@@H](O[C@H]3O[C@@H](CO)[C@@H](O)[C@@H](O)[C@@H]3O)[C@H]21 | -1.82% [at 25.6 µM] (inactive) | –
COC(=O)[C@H](Cc1ccccc1)NC(=O)[C@@H](C)CO | 3.71% [at 11.4 µM] (inactive) | –
COc1ccc([C@H](O)c2ccccn2)cc1 | 0.937% [at 11.4 µM] (inactive) | –
O=c1ccc2cc(O)c(O)cc2o1 | -4.53% [at 25.6 µM] (inactive) | –

SMILES | activity, negative = inhibition | AC50
O=C(O)c1ccc(CNCc2ccccc2)cc1 | 8.97% [at 11.4 µM] (inactive) | –
NC[C@H]1O[C@H](n2cnc3c(N)ncnc32)C[C@@H]1O | 8.01% [at 11.4 µM] (inactive) | –
COc1ccccc1C1=NOC(COC(=O)c2ccc3ccccc3n2)C1 (configuration not stated) | -15.5% (inactive) | –
CC1=C(C(=O)OCc2ccccc2)C(c2ccc(Cl)cc2)NC(=O)N1CCCCCC(=O)O (configuration not stated) | -13.2% (inactive) | –
CC(C)N(CC(=O)O)CC(=O)O | 12.3% [at 11.4 µM] (inactive) | –
O=C(Oc1ccccc1[N+](=O)[O-])c1cccnc1 | -12.6% (inactive) | –
Cc1ccc(C(=O)c2ccc(CC(=O)O)n2C)cc1 | -7.75% [at 25.6 µM] (inactive) | –
CCOC(=O)c1c(CC(C)C)csc1NC=O | -12.9% (inactive) | –
COc1cccc(Nc2ncc(C(=O)O)c3ccccc23)c1 | -14.6% (inactive) | –
Cc1c(NC(=O)CSc2nnc3c4ccccc4n(CCc4ccccc4)c3n2)c(=O)n(-c2ccccc2)n1C | – | inactive
CCCCN1CSC(=S)N(Cc2ccccc2)C1 | – | 3.98 µM (active)
CN(C)c1ncc2nc(-c3cc(F)cc(F)c3)c(=O)n(CCC#N)c2n1 | 0.117% (inactive) | –
Cc1ccc(Oc2nn[nH]n2)cc1 | 16.1% (inactive) | –
Cc1ccc(C2C(C(=O)c3ccco3)=C(O)C(=O)N2c2nnc(C)s2)cc1 (configuration not stated) | -4.53% (inactive) | –
CN1CCN(c2ccc([N+](=O)[O-])cc2C(=O)N2CCOCC2)CC1 | 14.8% (inactive) | –
C/C(=N\NC(=O)c1cccc(F)c1)c1ccc(Br)s1 | -1.08% (inactive) | –
COCCn1c(=O)c(-c2cc(F)cc(F)c2)nc2cnc(N3CCOCC3)nc21 | 9.89% (inactive) | –
Cc1cccc(C)c1NC(=O)N1CCC(N2CCCCC2)CC1 | -13.6% (inactive) | –
COCCNC(=O)c1onc(CSc2cccc(Cl)c2)c1C(=O)O | 17.7% (inactive) | –
O=C(NC1CCCCC1)c1sc(=S)n2c1[nH]c(=O)c1ccccc12 | -18.8% (inactive) | –
CCOc1ccccc1C1C(C#N)=C(N)Oc2n[nH]c(CC)c21 (configuration not stated) | -15.4% (inactive) | –
COc1ccc(N2C(=O)c3ccccc3NC2c2ccc(OC)c(CSc3ccccn3)c2)cc1 (configuration not stated) | -10.2% (inactive) | –

SMILES | activity, negative = inhibition | AC50
O=c1c2c(nc3c(-c4ccccc4)c[nH]n13)CCC2 | -7.88% (inactive) | –
COc1ccc(CNc2ccnc(-c3ccc4c(c3)OCO4)n2)c(OC)c1 | – | 10 µM (active)
CCNc1ncc2nc(CCc3ccccc3)c(=O)n(CCOC)c2n1 | – | 0.398 µM (active)
N#Cc1c(-c2ccccc2)cc(-c2ccccc2)nc1SCc1nnc(-c2ccccc2)o1 | 27.3% (inactive) | –
COc1cc(/C=C2/C(=N)N3C=CSC3=NC2=O)ccc1OCCCOc1ccccc1C | 7.61% (inactive) | –
C=CC[C@@H]1C=C[C@H](O/N=C\[C@@H](C)[C@H](OCc2ccccc2)C(C)C)[C@H](CO)O1 | -3.33% [at 11.4 µM] (inactive) | –
CC1=NCC[N@@+]1(CCc1ccccc1)Cc1ccccc1 | – | 0.0501 µM (active)
COc1ccc(OC)c(Nc2nc(-c3cccc([N+](=O)[O-])c3)nc3ccccc23)c1 | 5.17% (inactive) | –
CO/N=C(\C(=O)N[C@@H]1C(=O)N2C(C(=O)O)=C(COC(N)=O)CS[C@@H]12)c1ccco1 | 10.6% [at 25.6 µM] (inactive) | –
Cn1cc(/C=N/n2cnc3scc(-c4ccccc4)c3c2=O)c2ccccc21 | -8.18% (inactive) | –
O=C(COc1ccccc1)Nc1ccc(-c2nnc(-c3ccco3)o2)cc1 | -15.7% (inactive) | –
CCOc1c(OC(C)=O)ccc(/C=C2\N=C(SCC)SC2=O)c1[N+](=O)[O-] | – | 11.2 µM (active)
O=c1[nH]c(SCc2ccccc2[N+](=O)[O-])nc2nc[nH]c12 | -3.83% [at 11.4 µM] (inactive) | –
Cc1ccc(NC(=O)NCCCc2ccccc2)cc1 | -26.1% (inactive) | –
COc1cc(C2C(=O)N(C3CCCC3)CC(=O)N2Cc2ccco2)ccc1OC(C)C (configuration not stated) | 4.45% (inactive) | –
CCn1c(SCC(=O)N/N=C/C=C\c2ccccc2[N+](=O)[O-])nnc1-c1ccccc1 | -25.4% (inactive) | –
O=C(NC1(C(F)(F)F)C(=O)Nc2c1c(=O)[nH]c(=O)n2-c1ccc(F)cc1)c1cccnc1 (configuration not stated) | 7.79% (inactive) | –
COC(=O)C1CCN(c2cc(=O)n(C3CCCCC3)c(=O)[nH]2)CC1 | 14.8% (inactive) | –
CC(=O)Nc1ccc2c(c1)OCCO2 | 10.2% (inactive) | –
CS(=O)(=O)N1CCC[C@@]2(CCN(c3ncccn3)C2)C1 | 3.87% (inactive) | –
O=S1(=O)C=C(SCc2cccc(Cl)c2)Nc2ccccc21 | – | 12.6 µM (active)
Cn1c(=S)c2[nH]c(SCCCc3ccccc3)nc2n(C)c1=O | -0.099% [at 11.4 µM] (inactive) | –

SMILES | activity, negative = inhibition | AC50
CCOc1[nH]n(-c2ccccc2)c(=O)c1C=Nc1ccc(Cl)cc1 | -9.63% (inactive) | –
O=C(CCCN1CC=C(n2c(=O)[nH]c3ccccc32)CC1)c1ccc(F)cc1 | – | 3.16 µM (active)
CN(C)c1ncc2nc(-c3ccc(F)cc3)c(=O)n(C)c2n1 | 3.94% (inactive) | –
CN(C)CCCn1c2c3ccccc3ccc2c2oc(=O)c3ccccc3c21 | – | 1.26 µM (active)
CCOC(=O)c1[nH]c(C(=O)O)c(CCC(=O)OC)c1C | 1.16% (inactive) | –
COc1cccc(/C=N/NC(=O)CO/N=C(\C)c2cccs2)c1OC | -10.8% (inactive) | –
C[C@@H](C(=O)NCc1cccc2ccccc12)[C@H]1C[C@]1(C)[C@H](NC(=O)OCc1ccccc1)c1ccccc1 | -9.78% (inactive) | –
Cc1cccn2c(=O)c(C=NCc3ccco3)c(Nc3ccc(SC(F)F)cc3)nc12 | 3.01% (inactive) | –
CCOC(=O)c1sc2c(c1C)c(=O)c(C(=O)OCC)cn2CC | 2.44% (inactive) | –
CC(C)(C)c1ccc(-c2nnc(SCc3ccc(Cl)cc3)n2-c2cccc(C(F)(F)F)c2)cc1 | 7.38% [at 11.4 µM] (inactive) | –
O=C(OCCNC(=O)c1ccc2ccccc2n1)c1ccc(F)cc1 | – | 15.8 µM (active)
Nc1nc(=S)[nH]c2c1C1(CCCC1)Cc1ccccc1-2 | 0.13% (inactive) | –
COC(=O)CSc1nc(C)cc(C(F)(F)F)c1C#N | 15.4% (inactive) | –
N[C@H](CCC(=O)NCS(=O)(=O)O)C(=O)O | 4.98% (inactive) | –
Cc1ccc(C)c(NC(=O)Cn2nnc(C(=O)Nc3c(C)cccc3C)c2N)c1 | -25.4% (inactive) | –
Cc1cc(C)c(S(=O)(=O)NCC2CCC(C(=O)NCc3ccc4c(c3)OCO4)CC2)c(C)c1 (configuration not stated) | – | 12.6 µM (active)
COc1ccccc1CN1CC[C@@]2(CCCN(C(=O)c3ccco3)C2)C1 | – | 0.501 µM (active)
Nc1cc(N)nc(SCC(=O)c2ccccc2)n1 | 23.2% (inactive) | –
CC(C)[C@@H](OCc1ccccc1)[C@H](C)/C=N\OC[C@@H](O)[C@@H]1O[C@@H]2OC(C)(C)O[C@@H]2[C@H]1O | 15.3% [at 11.4 µM] (inactive) | –
